Test results reported in PubChem BioAssay AID1402 (National Center for Advancing Translational Sciences (NCATS), 2008).
Records with an inconclusive call do not appear. A number with no mark means an inactive call. Calls follow the shape of the dose curve; as a rule, active = well fitted curve in the direction sought with a large enough effect in the signal ratio; inconclusive = small, poorly fitted or top-dose-only effect, or effect the other way, or a change in a side signal; inactive = no such curve, though single readings can be large or run the other way; the % refers to the signal ratio.

These compounds were tested against Lutropin-choriogonadotropic hormone receptor (Homo sapiens) (UniProt P22888) (assay: Counterscreen for Agonists of Thyroid Stimulating Hormone Receptor: HTRF Activity in a Luteinizing Hormone Receptor Cell Line). Settings: HEK293-LHR cells, cAMP HTRF ratio, 30 min; series mostly up to 91.7 µM; activation (cAMP increase): at the top concentration.
Chain of Lutropin-choriogonadotropic hormone receptor (Homo sapiens) (P22888 whole entry, looked up): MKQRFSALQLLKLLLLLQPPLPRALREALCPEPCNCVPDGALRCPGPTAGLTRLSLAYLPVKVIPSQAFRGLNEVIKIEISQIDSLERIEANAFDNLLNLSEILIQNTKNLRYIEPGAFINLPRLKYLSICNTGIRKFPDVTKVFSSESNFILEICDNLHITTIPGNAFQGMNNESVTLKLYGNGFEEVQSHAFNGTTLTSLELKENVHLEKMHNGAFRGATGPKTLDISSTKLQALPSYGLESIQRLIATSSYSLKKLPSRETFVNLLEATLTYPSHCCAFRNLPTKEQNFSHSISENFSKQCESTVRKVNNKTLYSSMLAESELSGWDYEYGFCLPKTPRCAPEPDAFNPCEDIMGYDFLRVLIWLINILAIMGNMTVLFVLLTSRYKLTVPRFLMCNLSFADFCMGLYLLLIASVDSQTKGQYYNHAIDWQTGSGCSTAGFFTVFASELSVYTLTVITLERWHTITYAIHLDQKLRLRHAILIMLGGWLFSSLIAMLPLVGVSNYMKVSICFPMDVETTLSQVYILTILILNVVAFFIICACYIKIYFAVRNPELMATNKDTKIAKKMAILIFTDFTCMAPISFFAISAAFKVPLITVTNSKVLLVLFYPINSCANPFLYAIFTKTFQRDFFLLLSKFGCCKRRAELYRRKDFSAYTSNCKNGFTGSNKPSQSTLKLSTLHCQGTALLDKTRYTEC
Excerpt: NIH Chemical Genomics Center [NCGC] NIH Molecular Libraries Screening Centers Network [MLSCN] MLSCN Grant: 1 X01 MH080680-01 PI Name: Dr. Marvin Gershengorn, NIH NCGC Assay Overview: Confirmation of Thyroid Stimulating Hormone Receptor Agonists TSH is an alpha/beta heterodimeric glycoprotein hormone secreted from the anterior pituitary gland which belongs to the glycoprotein hormone family. The actions of TSH are mediated by a seven-transmembrane receptor, which upon TSH binding couples preferentially to the G-alpha (s) protein (Gs), resulting in activation of adenylate cyclase and increase in cyclic adenosine 3', 5' monophosphate (cAMP). The TSH receptor (THSR) is mainly expressed in thyroid follicular cells and regulates their growth and function. Recombinant TSH is used to activate TSHR in patients with thyroid cancer receiving thyroid hormone suppression therapy and to screen for residual tumor after surgery, but it is expensive and must be administered intramuscularly. An orally active small molecule TSHR agonist would serve as an invaluable research tool for studying TSHR pharmacology and physiology, and would have multiple advantages in therapeutic settings. However, no selective small molecule agonist of the TSH receptor exists, and no small molecule screen for TSHR agonists has ever been reported. In order to confirm specificity of the compounds to the TSHR, a confirmatory assay was conducted on a similar family member, the Luteinizing Hormone (LH) receptor, transfected into a HEK 293 cell line, using an orthogonal detection technology to measure cAMP stimulation: antibody-based Homogeneous Time Resolved Fluorescence (HTRF).
NCGC Assay Protocol Summary: Homogeneous Time Resolved Fluorescence (HTRF) cAMP Assay. HEK 293 cells stably transfected with a vector containing the LH receptor and maintained under hygromycin selection were obtained from the laboratory of Dr. Marvin Gershengorn. Compounds were assayed using a HTRF cAMP detection kit (Cisbio) on the LH receptor transfected cell line. Briefly, 750 cells were plated in 2.5 ul/well of complete media (DMEM containing 10 % FCS, and 100 uM RO 20-1724) in 1536 well solid bottom white plates and 23 nl/well compound in DMSO solution or controls was added. Following 30 minute incubation at room temperature, 2.5 ul/well of labeled d2 cAMP and 2.5 ul/well of anti-cAMP antibody (both diluted 1:20 in lysis buffer) were added to each well using a flying reagent dispenser (Aurora Discovery, San Diego) . Plates were measured using the Envision plate reader (PerkinElmer, Boston, MA) with excitation at 330 nm and emissions of 615 nm and 660 nm. Keywords: Luteinizing hormone LH, Thyroid-stimulating hormone TSH, TSHR, TSHR agonist, quantitative high throughput screening, qHTS, HTS, probe identification, CNG, cAMP, cyclic nucleotide gated ion channel PubChem

First: Cc1sc2ncn(/N=C/c3cn(-c4ccccc4)nc3-c3ccccc3)c(=O)c2c1C
Second: O=c1c2c(-c3ccccc3)csc2ncn1/N=C/c1cn(-c2ccccc2)nc1-c1cccs1
The “activation (cAMP increase)” value of the first is higher: 2.31% for the first, 1.85% for the second.

Going from `COc1ccc(C(=O)N(Cc2ccco2)Cc2cccs2)cc1` to `COc1ccc(C(=O)N(Cc2ccco2)Cc2cccs2)c(O)c1`, the “activation (cAMP increase)” value falls from 3.2% to 2.94%.

Going from `COc1ccc(C2Nc3ccccc3C(=O)N2Cc2ccco2)cc1COc1c(C)cccc1C` (configuration not stated) to `COc1ccc(C2Nc3ccccc3C(=O)N2Cc2ccco2)cc1COc1ccc([N+](=O)[O-])cc1` (configuration not stated), the “activation (cAMP increase)” value falls from 2.23% to 1.81%.

Compared with `O=C1C2C3CCCC3=C3CCCC3C2C(=O)N1c1cccc(Cl)c1` (configuration not stated), `O=C1C2C3CCCC3=C3CCCC3C2C(=O)N1c1ccc(Cl)cc1` (configuration not stated) is higher in “activation (cAMP increase)” value: 1.77% for the first, 2.44% for the second.

First: COc1cc(OC)c(C(=O)N(Cc2ccco2)Cc2cccs2)cc1OC
Second: COc1cc(OC)cc(C(=O)N(Cc2ccco2)Cc2cccs2)c1
The “activation (cAMP increase)” value of the first is higher: 1.72% for the first, 1.68% for the second.

First: O=C1C2C3CCCC3=C3CCCC3C2C(=O)N1c1ccc(F)cc1 (configuration not stated)
Second: O=C1C2C3CCCC3=C3CCCC3C2C(=O)N1c1ccccc1Cl (configuration not stated)
The “activation (cAMP increase)” value of the first is lower: 0.715% for the first, 1.18% for the second.

First: CCn1c(=O)c(C(=O)CN2CCCc3ccccc32)c(N)n(Cc2ccccc2)c1=O
Second: Cc1nn(-c2ccccc2)c(N2CCCC2)c1/C=N/n1cnc2scc(-c3ccccc3)c2c1=O
The “activation (cAMP increase)” value of the first is higher: 2.69% for the first, 2.52% for the second.

Going from `NC(=O)c1nsc(C(=O)N(CC(=O)NCc2ccc3c(c2)OCO3)C2CCCC2)c1N` to `NC(=O)c1nsc(C(=O)N(CC(=O)NCc2ccc3c(c2)OCO3)C2CCCCC2)c1N`, the “activation (cAMP increase)” value falls from 2.94% to 1.56%.

Going from `CC(NC(=O)COC(=O)c1ccco1)C12CC3CC(CC(C3)C1)C2` (configuration not stated) to `O=C(COC(=O)C12CC3CC(CC(C3)C1)C2)NCc1ccco1`, the “activation (cAMP increase)” value falls from 3.79% to 2.36%.

Compared with `O=C(COC(=O)C12CC3CC(CC(Cl)(C3)C1)C2)NCc1ccco1`, `O=C(COC(=O)C12CC3CC(CC(O)(C3)C1)C2)NCc1ccco1` is lower in “activation (cAMP increase)” value: 4.42% for the first, 1.68% for the second.

First: O=C1CC(c2ccco2)CC2=C1C(c1ccccc1)n1nc(C(F)(F)F)nc1N2 (configuration not stated)
Second: O=C1CC(c2ccccc2)CC2=C1C(c1ccco1)n1nc(C(F)(F)F)nc1N2 (configuration not stated)
The “activation (cAMP increase)” value of the first is lower: 2.99% for the first, 3.49% for the second.

First: O=C(COC(=O)C12CC3CC(CC(C3)C1)C2)NCC1CCCO1 (configuration not stated)
Second: O=C(COC(=O)C12CC3CC(CC(Br)(C3)C1)C2)NCc1ccco1
The “activation (cAMP increase)” value of the first is lower: 3.45% for the first, 4.71% for the second.

`COc1ccc(C2Nc3ccccc3C(=O)N2Cc2ccco2)cc1COc1ccc(NC(C)=O)cc1` (configuration not stated) and `COc1ccc(C2Nc3cccc(O)c3C(=O)N2Cc2ccccc2)cc1COc1ccc(NC(C)=O)cc1` (configuration not stated) are the same in “activation (cAMP increase)” value: 3.62% for the first, 3.62% for the second.

`NC(=O)c1nsc(C(=O)N(CC(=O)NC2CCCC2)Cc2ccc3c(c2)OCO3)c1N` was tested, and the “activation (cAMP increase)” value was 3.37%.
